Screening data: PubChem BioAssay, National Center for Advancing Translational Sciences (NCATS)
WRN helicase inh = blocks human WRN helicase. WRN helicase unwinding, fluorescent forked duplex, kinetic. Potency, µM (series often up to 114 µM), inactives show at the top dose activity change, negative = inhibition, actives largely listed as inhibitors. hit rate 0.46% among 360,000; further: on the % scale 0 is the no-effect control and ±100 the full control effect; nearly all actives have a fitted effect of over 55% in size
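WRN at 20 nM final preincubated with compound 15 min at room temperature; reaction started with 100 nM fluorophore/quencher forked duplex oligonucleotide and 2 mM ATP final. Unwinding followed kinetically by red fluorescence (ex 525, em 598 nm).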
Pol kappa inh-1 = blocks human DNA polymerase kappa activity. Q9UBT6. purified Pol kappa, fluorescent DNA synthesis assay, 10 min. Potency, µM (doses to about 107 µM), inactives show at the highest dose activity, negative = inhibition, most hits filed as inhibitors. hit rate 0.53% among 400,000. AID 588579; further: on the % scale 0 is the no-effect control and ±100 the full control effect
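Pol kappa 10 nM + cpd, 15 min RT; start w/ substrate 50 nM final; fluorescence kinetic read, 0 and 10 min. Neg ctrl: buffer, no enzyme.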
FEN1 inhibitor = human FEN1 inhibition. P39748. Recombinant FEN1 flap cleavage, fluorescence, 15 min. Potency, µM (series often up to 114 µM), without a hit: top-dose activity change, negative = inhibition, most hits filed as inhibitors. hit rate 0.35% among 390,000. AID 588795; further: on the % scale 0 is the no-effect control and ±100 the full control effect; nearly all actives have a fitted effect of over 65% in size
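FEN1 at 10 nM, compound pretreatment for 15 min (room temperature), 50 nM final substrate to initiate; endpoint reads at 0 and 15 min; DMSO-only plates used as vehicle background.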
Pol eta inh-1 = blocks human DNA polymerase eta activity; Potency, µM (top dose mostly 114 µM), inactives show top-dose activity change, negative = inhibition, most hits filed as inhibitors; AID 588591; Q9Y253; recombinant Pol eta, fluorescent DNA replication assay; hit rate 1.2% among 390,000; further: on the % scale 0 is the no-effect control and ±100 the full control effect
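Pol eta at 10 nM preincubated with compounds 15 min at room temperature; reaction started with fluorescent substrate (50 nM final) and read kinetically at 0 and 10 min.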
POLI inh = DNA polymerase iota (human) inhibition. AID 588590. Q9UNA4. hit rate 1% among 390,000. Pol iota fluorescent replication assay, 10 min. Potency, µM (titrated, usually from 115 µM), for the others: at the top dose activity, negative = inhibition, actives largely listed as inhibitors
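Fluorescent replication assay read twice, at 0 min and 10 min after adding 50 nM (final) substrate. Enzyme (10 nM) and compounds were first incubated 15 min at room temperature; enzyme-free buffer wells were negative controls.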
POLB inh = DNA polymerase beta (human) inhibition. P06746. Pol beta primer extension/strand displacement, fluorescence kinetic. Potency, µM (doses to about 114 µM), inactives show at the highest dose activity change, negative = inhibition, actives largely listed as inhibitors. hit rate 1.3% among 340,000; further: on the % scale 0 is the no-effect control and ±100 the full control effect
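Reaction started by 50 nM substrate onto compound-treated Pol beta (10 nM, 15 min preincubation, room temperature); plates read at 0 min and 10 min. Normalized concentration-effect data fitted by four-parameter Hill equation.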
Pol kappa inh-2 = confirmation of human DNA polymerase kappa inhibitors. shares compounds with Pol eta inh-1. purified Pol-kappa, fluorescent strand-displacement substrate. Potency, µM, most hits filed as inhibitors. hit rate 76% among 920. AID 720501
Pol eta inh-2 = confirmation of human DNA polymerase eta inhibitors. shares compounds with Pol eta inh-1. Pol eta primer extension, TAMRA/BHQ fluorescence, 10 min. Potency, µM, hits mostly inhibitors. hit rate 64% among 2,600
* = called active by the depositor; [ ] = another dose, or the depositor's remark. Rows were chosen to be rich in hits. Some 2.4% of all compounds tested hit in one or more screens of this group. The call rests on the fitted dose curve; in most records, active means well fitted curve in the direction sought with a large enough effect; inconclusive means small, poorly fitted or top-dose-only effect, or another doubt; inactive means no such curve, though single readings can be large; an effect the other way counts as inactive or inconclusive. Potency means the concentration at half of the fitted maximal effect.

What do the screens show for `COc1cc2ccccc2cc1C(=O)NC(=S)Nc1ccc(C(=O)O)cc1`?
WRN helicase inh: -12.8%[11.6 µM]; Pol kappa inh-1: -10.1%; FEN1 inhibitor: inconclusive; Pol eta inh-1: 50.1µM*; POLI inh: -0.5%; POLB inh: -17.8%; Pol eta inh-2: inconclusive

What do the screens show for `O=C(Nc1cccnc1)c1cccc(-c2cc3ccccc3oc2=O)c1`?
WRN helicase inh: 1.9%; Pol kappa inh-1: -7.4%; FEN1 inhibitor: -2.9%; Pol eta inh-1: -12.2%; POLI inh: 40.1%; POLB inh: inconclusive

Results for O=Cc1ccc(-c2cccc(C(=O)O)c2)o1 ?
WRN helicase inh: -4.7%[11.6 µM]; Pol kappa inh-1: inconclusive; FEN1 inhibitor: 5.5%; Pol eta inh-1: 10µM*; POLI inh: inconclusive; POLB inh: inconclusive; Pol eta inh-2: 47.8*

Results for CCc1ccccc1Nc1nn2c(=O)c3ccc(C(=O)NCc4ccc(C)cc4)cc3nc2s1 ?
Pol kappa inh-1: -0.9%; FEN1 inhibitor: 19.0%; Pol eta inh-1: -13.1%; POLI inh: 10.2%; POLB inh: -2.2%

How did Cc1c(C(=O)Nc2ccc(S(=O)(=O)Nc3ncccn3)cc2)oc2ccccc12 do in these assays?
WRN helicase inh: -9.4%; Pol kappa inh-1: inconclusive; FEN1 inhibitor: -14.8%; Pol eta inh-1: 28.2µM*; POLI inh: inconclusive; Pol eta inh-2: 42.6*

What do the screens show for `O=S(=O)(c1ccc(Br)cc1)N1CCN(c2nc(-c3ccccc3)nc3ccccc23)CC1`?
Pol kappa inh-1: 2.5%; FEN1 inhibitor: -5.1%; POLI inh: 16.7%

What do the screens show for `C=CCn1c(SCC#N)nc2ccc(Cl)cc2c1=O`?
Pol kappa inh-1: -5.5%; FEN1 inhibitor: -10.1%; POLI inh: 11.4%

How did COc1ccc(/C=C/C(=O)O)cc1S(=O)(=O)N1CCCc2ccccc21 do in these assays?
WRN helicase inh: -6.2%[11.6 µM]; Pol kappa inh-1: -40.3%; FEN1 inhibitor: -1.2%; Pol eta inh-1: 44.7µM*; POLI inh: -0.3%; POLB inh: inconclusive; Pol eta inh-2: 60.1*

How did Cc1ccc(C(=O)NCC(=O)OCC(=O)c2ccc3ccccc3c2)cc1 do in these assays?
Pol kappa inh-1: -0.2%; FEN1 inhibitor: 3.9%; POLI inh: -15.8%

What do the screens show for `CCCCC[n+]1cccc2c3ccccc3ccc21`?
WRN helicase inh: -6.9%; Pol kappa inh-1: 3.2%[60.1 µM]; FEN1 inhibitor: -12.2%; Pol eta inh-1: -18.5%; POLI inh: 31.6%; POLB inh: 1.1%
